What all share (assay): NCI-60 one-dose screen, 48 h (100 = growth as untreated, 0 = no growth, -100 = all killed)
Holding throughout (settings): 10 µM unless noted

Experiment [1] has as its system NCI-H23 lung.
The test system of experiment [2] is NCI-H226 lung.
The subject of experiment [3] is NCI-H322M lung.
Experiment [4] deals with HOP-62 NSCLC.
Experiment [5] relates to NCI-H460 lung.
Experiment [6] deals with HOP-92 NSCLC.
Experiment [7] has as its system NCI-H522 lung.
Experiment [8] has as its system A549/ATCC NSCLC.
Experiment [9] deals with 786-0 renal.
The test system of experiment [10] is COLO 205 colon.
Experiment [11] deals with DU-145 prostate.
Experiment [12] concerns K-562 leukemia.
In experiment [13] the test system is MALME-3M melanoma.
In experiment [14] the test system is MDA-MB-231 breast.
Experiment [15] deals with RXF 393 renal.
Experiment [16] relates to SF-268 CNS.
The test system of experiment [17] is SF-295 CNS.
Experiment [18] relates to SF-539 CNS.
Experiment [19] concerns UACC-257 melanoma.
Experiment [20] relates to M14 melanoma.

The structures appear in SMILES notation. About 83,000 compounds went through this panel and 20% of them were active in at least one assay; those are over-represented in the sample as a whole.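 Interpretation: 100, growth as untreated; towards 0, rising growth inhibition; 0, no net growth; 0 to -100, cell death. Compounds scoring below 10 were considered active.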 Values without a mark were called inactive. Calls of active or inactive are those of the source.

For `C=C(c1ccc(C(=O)O)c(F)c1)c1cc2c(cc1C)C(C)(C)CCC2(C)C`, the growth in experiment [1] is 80%; in [2], 82.6%; in experiment [3], 101%; in experiment [4], 76.4%; in experiment [5], 81.5%; in experiment [6], 58.4%. The growth in experiment [7] was 78.1%; in experiment [8], 52%; in experiment [9] it was 96.6%; in experiment [10], 123%; in experiment [11] it was 108%; in experiment [12] it was 71.9%. For the same molecule, the growth in experiment [13] was 63.6%; in experiment [14], 85.7%; in experiment [15], 90.9%; in experiment [16], 77.9%; in experiment [17], 72.8%; in [18] it was 81.1%. The results for the growth in experiment [19] and in experiment [20] were 95.8% and 89.4%, respectively.

Turning to `Cc1ccc(S(=O)(=O)N2CCCN(c3nc(-c4ccccc4)nc4nc(-c5ccccc5)oc34)CC2)cc1`, the growth was 100% in [1]; 99.5% in experiment [2]; 97.3% in experiment [3]; 101% in [4]; 103% in experiment [5]; 110% in experiment [6]. Further, the growth in [7] was 83.6%; in experiment [8], 106%; in experiment [9], 102%; in experiment [10] it was 124%; in [11], 113%; in experiment [12] it was 97.3%. For the same molecule, the growth was 111% in experiment [13]; 96.8% in experiment [14]; 128% in experiment [15]; 106% in experiment [16]; 105% in experiment [17]; 96% in experiment [18]. Also, the growth is 108% in [19] and 110% in experiment [20].

On to `COc1ccc(CN2C(=O)OC(C)(COC(C)=O)C2=O)cc1` (stereo not given), for which the growth in [1] was 108%; in experiment [2], 98.1%; in experiment [3], 99%; in [4] it was 106%; in [5] it was 111%; in experiment [6], 100%. The growth in experiment [7] was 91.4%; in experiment [8] it was 94.5%; in [9], 106%; in [10], 119%; in experiment [11], 107%; in experiment [12], 94.5%. Besides, the growth was 102% in [13]; 103% in [14]; 105% in [15]; 102% in [16]; 99.7% in [17]; 96% in experiment [18]. The growth is 100% in experiment [19] and 105% in [20].

Take `CC(C)=CC(=O)N[C@H]1CC[C@]2(C)C3CC[C@]4(C)C(C(C)N(C)C)=CCC4C3CCC2[C@H]1O` (stereo not given in full): the growth in [1] was 65%; in [2], 99.6%; in experiment [3] it was 57.5%; in experiment [4] it was 66.6%; in experiment [5] it was 18.6%; in [6], 41%. For the same molecule, the growth in [7] was 89.4%; in experiment [8] it was 75.5%; in [9], 48.2%; in [10], -14.9% (active); in experiment [11], 71.9%; in experiment [12], 19.5%. For the same molecule, the growth in [13] was -27.3% (active); in experiment [14], 44.2%; in experiment [15] it was 26.8%; in experiment [16] it was 9.05% (active); in [17] it was 59.2%; in experiment [18] it was -32.2% (active). In addition, the growth in [19] was -26.8% (active); in [20] it was -56.3% (active).

Take `O=CN1N=C(c2cccc(Nc3ccnc4cc(Cl)ccc34)c2)CC1c1ccc(Cl)cc1` (stereo not given): the growth in experiment [1] is 1.81% (active); in experiment [2] it was 59.4%; in experiment [3], 59.6%; in experiment [4] it was 24.2%; in experiment [5] it was 19.3%; in experiment [6], 21.9%. Further, the growth in experiment [7] is -17.4% (active); in experiment [8], 34.3%; in experiment [9] it was 28.8%; in experiment [10], -9.28% (active); in [11] it was 23.8%; in experiment [12], 15.8%. Further, the growth in experiment [13] is 44.4%; in [14], 30.2%; in experiment [15] it was -4.85% (active); in [16] it was 37.1%; in experiment [17] it was 11.7%; in experiment [18], 19.2%. In addition, the growth in experiment [19] was 52.8%; in [20], 21.7%.

For `COc1ccc(C(=O)C/C(=C\c2ccc(O)c(OC)c2)C(=O)NN)cc1`, the growth in experiment [1] is 68.9%; in [2], 91.7%; in experiment [3] it was 82%; in [4] it was 67.4%; in experiment [5] it was 43.6%; in experiment [6], 69.5%. The growth in [7] was 52.1%; in experiment [8], 80%; in experiment [9], 112%; in experiment [10], 106%; in experiment [11] it was 101%; in [12], 47.2%. The growth in [13] was 93.4%; in experiment [14], 65.4%; in experiment [15], 107%; in [16] it was 92.4%; in experiment [17], 102%; in experiment [18], 80.8%. Moreover, the growth in experiment [19] was 81.5%; in experiment [20], 91.5%.

In the case of `C=CC(CC(c1ccccc1)(c1ccccc1)c1ccccc1)N(CC)CC` (stereo not given), the growth was 71.7% in experiment [1]; 75.7% in [2]; 90% in experiment [3]; 87.5% in experiment [4]; 62.6% in experiment [5]; 54.8% in experiment [6]. In addition, the growth in [7] is 84.1%; in experiment [8], 82.5%; in experiment [9], 67.8%; in [10] it was 64.5%; in experiment [11], 58.8%; in experiment [12], 25.4%. For the same molecule, the growth in experiment [13] was 54%; in experiment [14] it was 53.4%; in [15], 40.6%; in [16], 73.9%; in experiment [17], 78.8%; in [18], 69.1%. Also, the growth in [19] is 79.3%; in experiment [20], 30.1%.

Source of the values: PubChem BioAssay (NCI).
